According to PubChem BioAssay (NCI):
“And” between values parts separate entries of the source, which are not always exact repeats. Equal entries are not always repeated. The panel holds about 83,000 compounds, 20% with a hit somewhere; the sample as a whole holds those more often.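 Note: values are percent growth. 100 is the growth of untreated cells, values between 100 and 0 indicate rising inhibition; between -100 and 0 indicates cell death.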 The source made the active and inactive calls. How the source made its calls: active means growth percent below 10; inactive means the rest. Where a SMILES comes first, the peptide text is derived from it. Bridges are numbered along the chain shown (N, C = ends). [ ]: non-standard residue; d: D form. The star is where a group is joined. ξ: configuration not given here. ξNMePhe(4-NMe2) = CNC(Cc1ccc(N(C)C)cc1)C(=O)O; Picolinoyl(3-OH) = O=C(c1ncccc1O)*; ξPip(4-oxo) = O=C1CCNC(C(=O)O)C1; Phg = N[CH](C(=O)O)c1ccccc1; Abu = CC[CH](N)C(=O)O

Experiments:
Test in all cases: NCI-60 one-dose screen, 48 h (100 = growth as untreated, 0 = no growth, -100 = all killed)
HCT-15 colon = conditions: 10 µM
HT29 colon = conditions: 10 µM
SNB-75 CNS = conditions: 10 µM
SNB-19 CNS = conditions: 10 µM
U251 CNS = conditions: 10 µM
PC-3 prostate = conditions: 10 µM
SK-MEL-5 melanoma = conditions: 10 µM
UACC-62 melanoma = tested on: UACC-62 melanoma
LOX IMVI melanoma = conditions: 10 µM
SK-MEL-28 melanoma = conditions: 10 µM

Measured: growth

CC(=O)OCC(=O)[C@@]1(O)CC[C@H]2[C@@H]3CC[C@@H]4C[C@H](O)CC[C@]4(C)[C@H]3C(=O)C[C@@]21C
inactive: HCT-15 colon 106% | HT29 colon 117% | SNB-75 CNS 88.6% | SNB-19 CNS 111% | U251 CNS 102% | PC-3 prostate 95.5% | SK-MEL-5 melanoma 97.1% | UACC-62 melanoma; 10 µM unless noted 103% | LOX IMVI melanoma 101% | SK-MEL-28 melanoma 121%

CCC/C=C(\C)C(C)(C#N)C(=O)OCC (stereo not given)
inactive: HCT-15 colon 113% | HT29 colon 109% | SNB-75 CNS 87.8% | SNB-19 CNS 102% | U251 CNS 102% | PC-3 prostate 101% | SK-MEL-5 melanoma 103% | UACC-62 melanoma; 10 µM unless noted 102% | LOX IMVI melanoma 99.9% | SK-MEL-28 melanoma 109%

COc1cc2c3cc1Oc1c(OC)c(OC)cc4c1C(Cc1ccc(O)c(c1)Oc1ccc(cc1)CC3N(C)CC2)N(C)CC4 (stereo not given)
98.2% (inactive) and -80.6% (active): UACC-62 melanoma; 100 µM
active: HCT-15 colon 6.32% | HT29 colon -21.8% | U251 CNS -95.9% | PC-3 prostate 1.26% | SK-MEL-5 melanoma -98.2% | LOX IMVI melanoma -90.5% | SK-MEL-28 melanoma -80.8%
inactive: SNB-75 CNS 33.3% | SNB-19 CNS 27.2% | UACC-62 melanoma; 10 µM 27.6%

CCC1NC(=O)C(NC(=O)c2ncccc2O)C(C)OC(=O)C(c2ccccc2)NC(=O)C2CC(=O)CCN2C(=O)C(Cc2ccc(N(C)C)cc2)N(C)C(=O)C2CCCN2C1=O (stereo not given) (tested in a mixture with another compound) ({Picolinoyl(3-OH)}-T[Abu]P[ξNMePhe(4-NMe2)][ξPip(4-oxo)][Phg]; ester 1-C; configuration not given here)
active: SK-MEL-5 melanoma -21.7%
inactive: HCT-15 colon 79.3% | HT29 colon 43.6% | SNB-75 CNS 45.4% | SNB-19 CNS 78.4% | U251 CNS 64.9% | PC-3 prostate 55.5% | UACC-62 melanoma; 10 µM unless noted 50.9% | LOX IMVI melanoma 49.2%

O=C(c1ccc(Cl)cc1)c1ccccc1Cl
inactive: HCT-15 colon 95.8% | HT29 colon 101% | SNB-75 CNS 100% | SNB-19 CNS 85.1% | U251 CNS 98.3% | PC-3 prostate 93.4% | SK-MEL-5 melanoma 94.5% | UACC-62 melanoma; 10 µM unless noted 87.7% | LOX IMVI melanoma 96.2% | SK-MEL-28 melanoma 129%

C=CC(O)CCC (stereo not given)
inactive: HCT-15 colon 98% | HT29 colon 99.7% | SNB-75 CNS 95.7% | SNB-19 CNS 100% | U251 CNS 92.8% | PC-3 prostate 90% | SK-MEL-5 melanoma 107% | UACC-62 melanoma; 10 µM unless noted 95.9% | LOX IMVI melanoma 98.6% | SK-MEL-28 melanoma 98.3%

O=C(Cc1ccccc1)Cc1ccccc1
inactive: HCT-15 colon 103% | HT29 colon 108% | SNB-75 CNS 99.5% | SNB-19 CNS 101% | U251 CNS 96.7% | PC-3 prostate 103% | SK-MEL-5 melanoma 96.5% | UACC-62 melanoma; 10 µM unless noted 97% | LOX IMVI melanoma 103% | SK-MEL-28 melanoma 108%

O=[N+]([O-])c1ccc(CO)cc1
inactive: HCT-15 colon 98% | HT29 colon 108% | SNB-75 CNS 108% | SNB-19 CNS 105% | U251 CNS 105% | PC-3 prostate 97.2% | SK-MEL-5 melanoma 101% | UACC-62 melanoma; 10 µM unless noted 99.1% | LOX IMVI melanoma 99.2% | SK-MEL-28 melanoma 112%

CCCC(=O)c1cc(C)ccc1OC
inactive: HCT-15 colon 100% | HT29 colon 107% | SNB-75 CNS 94.9% | SNB-19 CNS 114% | U251 CNS 115% | PC-3 prostate 91.3% | SK-MEL-5 melanoma 104% | UACC-62 melanoma; 10 µM unless noted 95.5% | LOX IMVI melanoma 109% | SK-MEL-28 melanoma 105%

CC(C)C1CCCCC1O (stereo not given)
inactive: HCT-15 colon 96% | HT29 colon 106% | SNB-75 CNS 108% | SNB-19 CNS 104% | U251 CNS 100% | PC-3 prostate 98.3% | SK-MEL-5 melanoma 103% | UACC-62 melanoma; 10 µM unless noted 102% | LOX IMVI melanoma 96.3% | SK-MEL-28 melanoma 116%

C#CC(C)(O)c1ccc(Cl)cc1 (stereo not given)
active: UACC-62 melanoma; 10 µM unless noted -18.6%
inactive: HCT-15 colon 98.4% | HT29 colon 102% | SNB-75 CNS 98.8% | SNB-19 CNS 106% | U251 CNS 97.8% | PC-3 prostate 96.6% | SK-MEL-5 melanoma 101% | LOX IMVI melanoma 94.5% | SK-MEL-28 melanoma 110%

Cc1ccc(C(O)C2CC2)cc1 (stereo not given)
inactive: HCT-15 colon 97.7% | HT29 colon 104% | SNB-75 CNS 88.9% | SNB-19 CNS 96.7% | U251 CNS 100% | PC-3 prostate 94.5% | SK-MEL-5 melanoma 103% | UACC-62 melanoma; 10 µM unless noted 98.8% | LOX IMVI melanoma 100% | SK-MEL-28 melanoma 106%

CCOc1ccccc1/C=N/Nc1nc2ccccc2o1
inactive: HCT-15 colon 76.3% | HT29 colon 110% | SNB-75 CNS 83.9% | SNB-19 CNS 100% | U251 CNS 105% | PC-3 prostate 85.8% | SK-MEL-5 melanoma 97.7% | UACC-62 melanoma; 10 µM unless noted 82.6% | LOX IMVI melanoma 94.1% | SK-MEL-28 melanoma 100%

COc1cc2c(cc1O)CC[C@@H]1C2CC[C@@]2(C)C1CC[C@@H]2O (stereo not given in full)
active: SNB-75 CNS 3.42% | SK-MEL-5 melanoma -22.1%
inactive: HCT-15 colon 29.9% | HT29 colon 22.4% | SNB-19 CNS 28.9% | U251 CNS 33.5% | PC-3 prostate 19.7% | UACC-62 melanoma; 10 µM unless noted 22.2% | LOX IMVI melanoma 48%

CO[C@H]1C[C@@H]2CC[C@@H](C)[C@@](O)(O2)C(=O)C(=O)N2CCCC[C@H]2C(=O)O[C@H]([C@H](C)C[C@@H]2CC[C@@H](O)[C@H](OC)C2)CC(=O)[C@H](C)C=C(C)[C@@H](O)[C@@H](OC)C(=O)[C@H](C)C[C@H](C)/C=C/C=C/C=C1C
inactive: HCT-15 colon 42.7% | HT29 colon 45.3% | SNB-75 CNS 13.3% | SNB-19 CNS 46.2% | U251 CNS 51.8% | PC-3 prostate 44% | SK-MEL-5 melanoma 24.8% | UACC-62 melanoma; 10 µM unless noted 43.8% | LOX IMVI melanoma 51.9%

Nc1ncnc2c1nc(N)n2C1OC(CO)C(O)C1O (stereo not given)
active: HCT-15 colon -7.88% | HT29 colon -4.96% | SNB-75 CNS -75.8% | SNB-19 CNS -16.5% | U251 CNS 2.54% | PC-3 prostate -11.7% | SK-MEL-5 melanoma -87.6% | UACC-62 melanoma; 10 µM unless noted -68.3% | LOX IMVI melanoma -80.3% | SK-MEL-28 melanoma -48.1%

O=C(O)/C=C/C(=O)NCc1ccccc1
inactive: HCT-15 colon 97.3% | HT29 colon 105% | SNB-75 CNS 81.9% | SNB-19 CNS 115% | U251 CNS 118% | PC-3 prostate 101% | SK-MEL-5 melanoma 101% | UACC-62 melanoma; 10 µM unless noted 118% | LOX IMVI melanoma 97% | SK-MEL-28 melanoma 105%

COC(=O)c1ccc(C(C)C)cc1
inactive: HCT-15 colon 96.2% | HT29 colon 107% | SNB-75 CNS 103% | SNB-19 CNS 103% | U251 CNS 98.6% | PC-3 prostate 90.6% | SK-MEL-5 melanoma 104% | UACC-62 melanoma; 10 µM unless noted 99.4% | LOX IMVI melanoma 95% | SK-MEL-28 melanoma 110%

O=C(O)c1ccc(S(=O)(=O)O)cc1
inactive: HCT-15 colon 102% | HT29 colon 107% | SNB-75 CNS 94.9% | SNB-19 CNS 106% | U251 CNS 103% | PC-3 prostate 88.2% | SK-MEL-5 melanoma 110% | UACC-62 melanoma; 10 µM unless noted 102% | LOX IMVI melanoma 97.3% | SK-MEL-28 melanoma 109%

OCc1ccc(-c2ccc(-c3ccc(CO)s3)o2)s1
active: HT29 colon -26.5% | UACC-62 melanoma; 10 µM unless noted -35%
inactive: HCT-15 colon 51% | SNB-75 CNS 58.8% | SNB-19 CNS 78.4% | U251 CNS 15.3% | PC-3 prostate 73.1% | SK-MEL-5 melanoma 60.6% | LOX IMVI melanoma 73.2%

COc1cc2cc(c1Cl)N(C)C(=O)C[C@H](OC(=O)[C@H](C)N(C)C(C)=O)[C@]1(C)O[C@H]1[C@H](C)[C@@H]1C[C@@](O)(NC(=O)O1)[C@H](OC)C=C/C=C(\C)C2
inactive: SNB-19 CNS 14.4% | U251 CNS 11.5% | LOX IMVI melanoma 18.4%
active: HCT-15 colon -14.5% | HT29 colon -29.3% | SNB-75 CNS -49% | PC-3 prostate 0.19% | SK-MEL-5 melanoma -24.4% | UACC-62 melanoma; 10 µM unless noted 9.3%

CC(C)COC(=O)COC(=O)OCCOCCOC(=O)OCC(=O)OCC(C)C
inactive: HCT-15 colon 104% | HT29 colon 101% | SNB-75 CNS 102% | SNB-19 CNS 101% | U251 CNS 94.9% | PC-3 prostate 94.8% | SK-MEL-5 melanoma 101% | UACC-62 melanoma; 10 µM unless noted 97.6% | LOX IMVI melanoma 106% | SK-MEL-28 melanoma 107%

OC(c1ccccn1)C(O)c1ccccn1 (stereo not given)
inactive: HCT-15 colon 97.6% | HT29 colon 106% | SNB-75 CNS 89.9% | SNB-19 CNS 99.3% | U251 CNS 109% | PC-3 prostate 102% | SK-MEL-5 melanoma 106% | UACC-62 melanoma; 10 µM unless noted 95.6% | LOX IMVI melanoma 96% | SK-MEL-28 melanoma 113%

CC(=O)OCC1=CC2OC(=O)C3=COC(OC4OC(CO)C(O)C(O)C4O)C1C32 (stereo not given)
inactive: HCT-15 colon 112% | HT29 colon 106% | SNB-75 CNS 104% | SNB-19 CNS 111% | U251 CNS 101% | PC-3 prostate 110% | SK-MEL-5 melanoma 104% | UACC-62 melanoma; 10 µM 102% | UACC-62 melanoma; 100 µM 77.3% and 98.7% | LOX IMVI melanoma 111%

Oc1ccc2c(c1)OCC1(O)Cc3cc(O)c(O)cc3C21 (stereo not given)
inactive: HCT-15 colon 80.6% | HT29 colon 92.4% | SNB-75 CNS 22.8% | SNB-19 CNS 117% | U251 CNS 90.7% | PC-3 prostate 69.5% | SK-MEL-5 melanoma 95.5% | UACC-62 melanoma; 10 µM unless noted 91.5% | LOX IMVI melanoma 98.2%
